The nature of experiment [1]: qHTS assay to identify small molecule antagonists of the estrogen receptor beta (ER-beta) signaling pathway - cell viability counter screen (AID 1259382; active = well fitted curve in the direction sought with a large enough effect in the repeat runs; an effect the other way counts as inactive or inconclusive;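 note: HEK293T cells carrying ER-beta-UAS-bla reporter stimulated with estradiol; series mostly up to about 92 µM; nearly all actives have a fitted effect of over 55% in size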). The method in brief: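 Luminescent ATP read-out (CellTiter-Glo, 30 min, RT) taken in the same wells as the bla reporter assay. HEK293T ER-beta-UAS-bla cells in 2% charcoal-stripped FBS were exposed to compounds with 1nM E2 for 16 hr at 37C.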
A general note: Quantitative high-throughput screening tests each substance at several concentrations.

The target in experiment [2] is Estrogen receptor (Homo sapiens) (UniProt P03372). The experiment can be described thus: qHTS assay to identify small molecule agonists of the estrogen receptor alpha (ER-alpha) signaling pathway in the presence of an antagonist (AID 1259383). Note: top concentration of the series differs between compounds; nearly all actives have a fitted effect of over 15% in size. Put shortly: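 Luciferase luminescence (ONE-Glo, 30min at room temperature) measured in VM7Luc4E2 cells after 22hr compound exposure at 15 concentrations, with 10.0nM ICI-182,780 final present; cells express endogenous ER-alpha and carry four EREs upstream of luciferase.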

Experiment [3] in a line: qHTS assay to identify small molecule agonists of the estrogen receptor alpha (ER-alpha) signaling pathway in the presence of an antagonist - cell viability counter screen (AID 1259386; active = well fitted curve in the direction sought with a large enough effect in the repeat runs; an effect the other way counts as inactive or inconclusive;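 note: cells exposed to compounds for 22 h at 37 °C before the viability read; nearly all actives have a fitted effect of over 30% in size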; note: potency is the fitted concentration of half-maximal effect; for activity change, negative = cytotoxicity: series mostly up to about 92 µM). Put shortly:
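Read-out: CellTiter-Fluor fluorescence after 1hr reagent incubation, measured in the same wells as the luciferase readout. VM7Luc4E2 cells were exposed to 15 compound concentrations with 10.0nM ICI-182,780 for 22hr at 37C.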

The target of experiment [4] is Progesterone receptor (Homo sapiens) (UniProt P06401). Briefly: qHTS assay to identify small molecule agonists of the progesterone receptor (PR) signaling pathway (AID 1346784). Note: nearly all actives have a fitted effect of over 30% in size. Put shortly:
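Agonist mode, quantitative HTS format in a HEK 293T line expressing a UAS-controlled beta-lactamase reporter; 16 hr compound exposure at 37C in 2% charcoal-stripped FBS, then LiveBLAzer B/G FRET fluorescence.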

Experiment [5] shares this target. The experiment can be described thus: qHTS assay to identify small molecule antagonists of the progesterone receptor (PR) signaling pathway (AID 1346795; active = well fitted inhibition curve with a large enough effect in the signal ratio in the repeat runs, not every such curve was filed as active; the % refers to the signal ratio). The method in brief: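 HEK293T PR-UAS-bla reporter cells in charcoal-stripped serum (2%) received compound after a 6 hr settling period, followed by R5020 agonist at 1 nM final; 16 hr incubation preceded the FRET substrate step and fluorescence measurement.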

The nature of experiment [6]: qHTS assay to identify small molecule antagonists of the progesterone receptor (PR) signaling pathway - cell viability counter screen (AID 1346798; active = well fitted curve in the direction sought with a large enough effect in the repeat runs; an effect the other way counts as inactive or inconclusive; note: series mostly up to about 92 µM; nearly all actives have a fitted effect of over 50% in size). Put shortly: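 Same-well multiplex: after 16 hr at 37C with compound and R5020 stimulation, HEK293T cells carrying a UAS-bla reporter received LiveBLAzer substrate (2 hr RT), then CellTiter-Glo (30 min RT) for luminescent viability.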

A short description of experiment [7]: qHTS assay to identify small molecule agonists of the progesterone receptor (PR) signaling pathway - cell viability counter screen (AID 1346799). Note: nearly all actives have a fitted effect of over 45% in size. The method in brief:
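Counter screen for cytotoxicity: compound-treated PR-UAS-bla HEK293T cells (16 hr, 37C, 5% CO2) were assayed with CellTiter-Glo, luminescence measured after 30 min at room temperature.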

Experiment [8] can be described thus: qHTS assay to identify small molecule agonists or antagonists of the thyroid stimulating hormone receptor (TSHR) signaling pathway - wild type cell line counter screen (AID 1259384). Put shortly: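 Counter screen in untransfected Hek293: compounds (15-point titration, triplicate) plus phosphodiesterase inhibitor Ro20-1724 added after 18 h plating; 30 min RT. Intracellular cAMP via competitive d2/cryptate immunoassay, 1 h incubation.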

The target of experiment [9] is Thyrotropin receptor (Homo sapiens) (UniProt P16473). The experiment can be described thus: qHTS assay to identify small molecule antagonists of the thyroid stimulating hormone receptor (TSHR) signaling pathway (AID 1259385). Note: nearly all actives have a fitted effect of over 20% in size. Put shortly: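 Antagonist mode: compound-treated TSHR-expressing HEK293 cells were stimulated with 1.5 ng/mL TSH (final) in presence of Ro20-1724 for 30 min at RT. HTRF cAMP detection after 1 h; each compound tested at 15 concentrations, triplicate.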

Values without a mark were called inactive. Records with an inconclusive call do not appear. Calls of active or inactive are those of the source. Unless noted, calls come from the whole dose curve.
% is set by controls: 0 for no effect and ±100 for the full control effect.

Progesterone receptor (Homo sapiens), sequence (P06401 whole entry, looked up): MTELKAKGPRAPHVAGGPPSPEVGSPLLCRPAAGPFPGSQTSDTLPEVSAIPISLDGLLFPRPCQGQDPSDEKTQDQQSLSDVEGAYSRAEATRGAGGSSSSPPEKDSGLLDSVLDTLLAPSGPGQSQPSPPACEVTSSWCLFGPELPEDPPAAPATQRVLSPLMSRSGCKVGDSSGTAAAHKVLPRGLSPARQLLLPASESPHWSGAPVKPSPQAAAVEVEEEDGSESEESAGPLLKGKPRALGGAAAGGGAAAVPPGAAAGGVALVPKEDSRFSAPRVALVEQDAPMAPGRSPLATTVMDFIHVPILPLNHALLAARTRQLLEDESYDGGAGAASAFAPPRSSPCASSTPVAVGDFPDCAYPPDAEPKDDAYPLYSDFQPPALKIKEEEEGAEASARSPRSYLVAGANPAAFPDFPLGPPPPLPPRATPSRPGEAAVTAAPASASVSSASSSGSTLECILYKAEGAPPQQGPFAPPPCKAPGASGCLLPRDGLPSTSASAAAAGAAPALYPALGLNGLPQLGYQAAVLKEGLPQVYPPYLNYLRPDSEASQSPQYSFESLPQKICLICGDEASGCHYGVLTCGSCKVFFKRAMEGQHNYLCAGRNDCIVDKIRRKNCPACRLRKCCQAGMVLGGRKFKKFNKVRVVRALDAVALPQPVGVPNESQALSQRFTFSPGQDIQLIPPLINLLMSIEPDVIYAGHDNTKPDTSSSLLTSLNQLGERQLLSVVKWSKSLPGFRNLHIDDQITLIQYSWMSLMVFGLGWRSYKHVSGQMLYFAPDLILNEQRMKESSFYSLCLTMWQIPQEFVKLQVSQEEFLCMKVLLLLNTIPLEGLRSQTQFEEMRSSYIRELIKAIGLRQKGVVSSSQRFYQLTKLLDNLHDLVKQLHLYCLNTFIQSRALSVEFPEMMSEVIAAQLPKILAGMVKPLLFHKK
Estrogen receptor (Homo sapiens), sequence (P03372 whole entry, looked up): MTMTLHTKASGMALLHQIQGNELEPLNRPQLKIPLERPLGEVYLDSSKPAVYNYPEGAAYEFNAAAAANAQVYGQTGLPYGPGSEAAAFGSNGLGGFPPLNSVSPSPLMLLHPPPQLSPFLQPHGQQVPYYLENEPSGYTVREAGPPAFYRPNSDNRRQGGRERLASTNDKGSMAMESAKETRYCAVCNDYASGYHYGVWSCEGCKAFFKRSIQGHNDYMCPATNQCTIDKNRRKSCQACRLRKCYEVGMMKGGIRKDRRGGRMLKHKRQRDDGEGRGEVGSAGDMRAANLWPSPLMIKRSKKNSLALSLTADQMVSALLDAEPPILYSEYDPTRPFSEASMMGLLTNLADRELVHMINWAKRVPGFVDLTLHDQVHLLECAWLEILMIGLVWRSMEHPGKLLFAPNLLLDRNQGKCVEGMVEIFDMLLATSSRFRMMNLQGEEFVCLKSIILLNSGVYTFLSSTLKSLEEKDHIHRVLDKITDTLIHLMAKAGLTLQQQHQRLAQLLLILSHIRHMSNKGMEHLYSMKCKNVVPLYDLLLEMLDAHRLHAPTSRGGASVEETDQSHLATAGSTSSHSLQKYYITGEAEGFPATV
Thyrotropin receptor (Homo sapiens), sequence (P16473 whole entry, looked up): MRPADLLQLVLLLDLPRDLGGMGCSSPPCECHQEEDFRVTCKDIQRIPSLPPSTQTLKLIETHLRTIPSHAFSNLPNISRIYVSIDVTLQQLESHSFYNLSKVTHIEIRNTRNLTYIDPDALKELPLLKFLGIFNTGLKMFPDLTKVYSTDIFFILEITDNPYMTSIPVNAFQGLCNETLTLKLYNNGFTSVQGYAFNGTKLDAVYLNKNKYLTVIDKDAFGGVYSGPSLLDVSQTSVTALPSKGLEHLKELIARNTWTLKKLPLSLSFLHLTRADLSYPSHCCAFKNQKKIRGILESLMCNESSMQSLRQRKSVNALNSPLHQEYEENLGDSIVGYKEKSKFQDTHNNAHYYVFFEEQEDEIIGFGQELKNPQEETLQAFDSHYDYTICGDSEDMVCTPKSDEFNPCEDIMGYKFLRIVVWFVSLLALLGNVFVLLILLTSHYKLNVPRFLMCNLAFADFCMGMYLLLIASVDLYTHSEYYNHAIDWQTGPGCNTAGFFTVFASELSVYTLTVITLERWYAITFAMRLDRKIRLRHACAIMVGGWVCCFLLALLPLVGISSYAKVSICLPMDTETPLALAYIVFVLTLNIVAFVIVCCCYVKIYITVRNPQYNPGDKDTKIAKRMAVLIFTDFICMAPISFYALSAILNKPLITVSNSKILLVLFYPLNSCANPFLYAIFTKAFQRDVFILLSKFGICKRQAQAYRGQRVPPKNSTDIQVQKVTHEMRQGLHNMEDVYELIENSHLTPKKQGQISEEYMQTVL

Consider `COc1cc2c(Nc3ccc(Br)cc3F)ncnc2cc1OCC1CCN(C)CC1`, for which the result in experiment [1] and in [2] was inactive. The Potency entry in experiment [3], in experiment [4], in experiment [5], in experiment [6] and in experiment [7] was “inactive” throughout.

As for `CC(C)COC(=O)CC(C(=O)OCC(C)C)S(=O)(=O)O` (stereo not drawn), the compound was classed as inactive in experiment [1] and in [2]. In addition, the Potency result in experiment [3], in [4], in [5], in experiment [6] and in [7] was “inactive” in each case.

Regarding `CN[C@@H]1[C@@H](O)[C@@H](O[C@@H]2[C@H](O)[C@H](O[C@H]3OC(CN)=CC[C@H]3N)[C@@H](N)C[C@H]2N)OCC1(C)O` (stereo partly drawn), the call in [1], in [8] and in experiment [9] was inactive. For the same compound, the Potency entry in [3], in experiment [4], in experiment [5], in experiment [6] and in experiment [7] was “inactive” each time.

Take `CCC(CO)CO`: the result in experiment [1] and in [2] was inactive. In addition, the Potency entry in [3], in experiment [4], in experiment [5], in experiment [6] and in [7] was “inactive” in each case.

For `NS(=O)(=O)c1cc2c(cc1Cl)NC(CC1CCCC1)NS2(=O)=O` (stereo not drawn), the result in experiment [1], in experiment [8] and in experiment [9] was inactive. The Potency entry in experiment [3], in experiment [4], in [5], in experiment [6] and in experiment [7] was “inactive” each time.

In the case of `O=C(Nc1cccc(C2=NCCN2)c1)Nc1cccc(C2=NCCN2)c1`, the activity change, negative = cytotoxicity in experiment [1] is -2.3% [at 19 µM]; in [3] it was 1.98% [at 19 µM]; in experiment [7] it was 7.7% [at 19 µM]. Also, the activation in experiment [2] is 0.321% [at 19 µM].

With `CC(C)=CC(C)(C)C`, the outcome in experiment [1], in experiment [8] and in experiment [9] was inactive. Besides, the Potency entry in experiment [3], in experiment [4], in [5], in [6] and in experiment [7] was “inactive” throughout.

Regarding `COc1cc(C=O)ccc1OC(=O)C(C)C`, the compound was called inactive in experiment [1], in [8] and in [9]. For the same compound, the Potency entry in experiment [3], in experiment [4], in experiment [5] and in experiment [6] was “inactive” throughout.

As to `CCC(=O)c1ccc(O)cc1`, the compound was called inactive in experiment [1] and in [2]. Also, the Potency result in [3], in [4], in experiment [5], in [6] and in experiment [7] was “inactive” each time.

As to `O=C(O)Cc1cccc(-c2cc(CCCCCCc3ccc(O[C@H]4O[C@H](CO)[C@@H](O)[C@H](O)[C@@H]4O)c(-c4cccc(CC(=O)O)c4)c3)ccc2O[C@H]2O[C@H](CO)[C@@H](O)[C@H](O)[C@@H]2O)c1`, the figures for the activity change, negative = cytotoxicity in experiment [1], in experiment [3] and in [6] were 7.67% [at 0.349 µM], 4.6% [at 0.349 µM] and 8.15% [at 0.348 µM], respectively. The cAMP activity change in experiment [8] was -6.17% [at 0.349 µM]. Moreover, the activity change, negative = inhibition was -1.92% [at 0.349 µM] in experiment [9] and 0.629% [at 0.348 µM] in [5]. The activation in experiment [4] was 1.15% [at 0.349 µM].

As for `CO[Si](CCCCl)(OC)OC`, the result in [1] and in experiment [2] was inactive. The Potency entry in experiment [3], in experiment [4], in [5] and in experiment [6] was “inactive” throughout.

`CCOC(=O)OCC/C(SC(=O)OCC)=C(\C)N(C=O)Cc1cnc(C)nc1N`: the outcome in experiment [1], in [8] and in [9] was inactive. Also, the Potency entry in [3], in experiment [4], in [5], in experiment [6] and in experiment [7] was “inactive” in each case.

Turning to `CCCC(C)CC` (stereo not drawn), the compound was called inactive in experiment [1], in [8] and in experiment [9]. Further, the Potency result in experiment [3], in [4], in experiment [5] and in experiment [6] was “inactive” throughout.

On to `Cc1ccccc1OCC1CO1` (stereo not drawn), for which the call in experiment [1] and in experiment [2] was inactive. Further, the Potency entry in experiment [3], in experiment [4], in experiment [5], in experiment [6] and in experiment [7] was “inactive” throughout.

For `CC1=NN(c2ccc(S(=O)(=O)O)cc2)C(=O)C1N=Nc1ccccc1` (stereo not drawn), the result in experiment [1] and in [2] was inactive. Moreover, the Potency in experiment [3] is 30.6 µM (active). The Potency result in [4], in [5] and in [6] was “inactive” throughout.

For `CC(CC(=O)O)CC(C)(C)C` (stereo not drawn), the compound was classed as inactive in experiment [1] and in [2]. Further, the Potency entry in experiment [3], in experiment [4], in [5], in [6] and in experiment [7] was “inactive” each time.

`Cc1ccc(C(=O)C(=O)O)cc1C`: the outcome in [1] and in experiment [2] was inactive. Further, the Potency result in [3], in [4], in [5], in experiment [6] and in [7] was “inactive” each time.

Turning to `CCCO`, the compound was called inactive in experiment [1] and in [2]. Besides, the Potency result in experiment [3], in [4], in experiment [5], in [6] and in experiment [7] was “inactive” each time.

As for `Cc1c(C(C)C)c(=O)n(-c2ccccc2)n1C`, the compound was classed as inactive in experiment [1] and in experiment [2]. In addition, the Potency entry in [3], in experiment [4], in experiment [6] and in [7] was “inactive” throughout.

`CCCCCN(CCCOC)C(=O)C(CCC(=O)O)NC(=O)c1ccc(Cl)c(Cl)c1` (stereo not drawn): the compound was classed as inactive in experiment [1] and in experiment [2]. Further, the Potency result in experiment [3], in experiment [4], in [5] and in [6] was “inactive” in each case.

In the case of `O=C1NC2NC(=O)NC2N1` (stereo not drawn), the outcome in experiment [1], in experiment [8] and in experiment [9] was inactive. Besides, the Potency result in experiment [3], in experiment [4], in [5] and in experiment [6] was “inactive” each time.

As to `C[CH2][Ge]([Cl])([CH2]C)[CH2]C`, the result in experiment [1], in experiment [8] and in experiment [9] was inactive. For the same compound, the Potency entry in experiment [3], in [4] and in experiment [5] was “inactive” in each case.

`CC(=O)Nc1ccc(C)cc1`: the compound was classed as inactive in experiment [1] and in [2]. For the same compound, the Potency result in [3], in [4], in [5], in experiment [6] and in experiment [7] was “inactive” each time.

Turning to `CCNC(=O)NCCCOc1cccc(CN2CCCCC2)c1`, the compound was classed as inactive in experiment [1] and in [2]. Also, the Potency entry in [3], in [4], in [5] and in experiment [6] was “inactive” in each case.

With `NS(=O)(=O)c1cc2c(cc1Cl)NC(C(Cl)Cl)NS2(=O)=O` (stereo not drawn), the call in experiment [1], in [8] and in [9] was inactive. Besides, the Potency result in [3], in [4], in experiment [5], in experiment [6] and in experiment [7] was “inactive” in each case.

Take `c1ccc(CNc2ncnc3nc[nH]c23)cc1`: the compound was classed as inactive in experiment [1], in [8] and in [9]. Also, the Potency entry in experiment [3], in experiment [4], in experiment [5] and in [6] was “inactive” throughout.

The record behind these values is PubChem BioAssay (Tox21).
